The results in this text go back to PubChem BioAssay (NCATS).

Where “and” joins values, the source holds several entries; their conditions need not be identical. Identical values can stand only once. Results filed as inconclusive are left out. Unmarked numbers belong to inactive results. Calls of active or inactive are those of the source. Calls follow the shape of the dose curve; as a rule, active = well fitted curve in the direction sought with a large enough effect; inconclusive = small, poorly fitted or top-dose-only effect, or another doubt; inactive = no such curve, though single readings can be large; an effect the other way counts as inactive or inconclusive.
Potency is read from the fitted curve at half-maximal effect.

The nature of the first test: Cell Viability - LYMP2-003 (AID 965).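 Also: cells exposed to compounds for 24 h before reading; nearly all actives have a fitted effect of over 50% in size.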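 As to activity change, negative = cytotoxicity: 0% = DMSO only and full effect = 92 µM tetraoctylammonium bromide.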 Particulars: LYMP2-003 lymphoblastoid cell viability; series mostly up to 92.2 µM; activity change, negative = cytotoxicity: at the top concentration. The method in brief: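 Seed 2500 lymphoblastoid cells/well; incubate 5 hr, 37 C; add compounds; incubate 24 hr, 37 C; add CellTiter-Glo, 30 min RT; read luminescence. AC50 from Hill fit.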
For `CCCCCCCCCCCC[N+](C)(C)CCOc1ccccc1`, the Potency was 50.1 µM (active).

Turning to `COC(=O)C1=C(C)NC(C)=C(C(=O)OC)C1c1ccccc1[N+](=O)[O-]`, the Potency was 50.1 µM (active).

With `CNC(=O)Oc1cccc2ccccc12`, the “activity change, negative = cytotoxicity” value is 4.99%.

In the case of `O=C(CCl)c1ccc(Cl)cc1Cl`, the Potency is 10 µM (active).

Turning to `CN(C)C(=S)SSC(=S)N(C)C`, the Potency is 0.251 µM (active).

For `CC[n+]1c(-c2ccccc2)c2cc(N)ccc2c2ccc(N)cc21`, the Potency was 31.6 µM (active).

Regarding `Oc1c(Br)cc(Br)cc1Br`, the “activity change, negative = cytotoxicity” value was 25.3%.

On to `COP(=O)(OC)OC=C(Cl)Cl`, for which the “activity change, negative = cytotoxicity” value was -28.7%.

The next test in a line: Cell Viability - LYMP2-004 (AID 966). Also: nearly all actives have a fitted effect of over 65% in size.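 As to activity change, negative = cytotoxicity: plate controls were DMSO only for no effect and tetraoctylammonium bromide control for full effect.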 The following applies: LYMP2-004 lymphoblastoid cell viability, qHTS; series mostly up to 92.2 µM; activity change, negative = cytotoxicity: at the top concentration. The method in brief: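 qHTS cytotoxicity: human lymphoblastoid line, 24 hr compound treatment, 37 C, complete medium. Viability read as cellular ATP via luciferase luminescence; tetraoctylammonium bromide served as positive control.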
(Quantitative high-throughput screening tests each substance at several concentrations.)
Turning to `COC(=O)C1=C(C)NC(C)=C(C(=O)OC)C1c1ccccc1[N+](=O)[O-]`, the Potency was 31.6 µM (active).

For the compound `CNC(=O)Oc1cccc2ccccc12`, the “activity change, negative = cytotoxicity” value was -16%.

With `O=C(CCl)c1ccc(Cl)cc1Cl`, the Potency was 6.31 µM (active).

For `CN(C)C(=S)SSC(=S)N(C)C`, the Potency is 0.251 µM (active).

As to `Oc1c(Br)cc(Br)cc1Br`, the “activity change, negative = cytotoxicity” value is -2.48%.

A short description of the next test: Cell Viability - LYMP2-005 (AID 967).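 Also: cells exposed to compound for 24 h at 37 °C.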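 As to activity change, negative = viability loss: plate controls were DMSO only for no effect and 92 µM tetraoctylammonium bromide control for full effect.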 Particulars: LYMP2-005 lymphoblastoid cell viability; series mostly up to 92.2 µM; activity change, negative = viability loss: at the top concentration. The procedure, abridged:
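Acute cytotoxicity is scored as a concentration-dependent drop in intracellular ATP in human lymphoblastoid LYMP2-005 cells after 24 h compound treatment. ATP is quantified by luciferase luminescence, and AC50 is derived by Hill-equation modelling.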
Take `CNC(=O)Oc1cccc2ccccc12`: the “activity change, negative = viability loss” value was 24.2%.

For the compound `O=C(CCl)c1ccc(Cl)cc1Cl`, the Potency is 10 µM (active).

`CN(C)C(=S)SSC(=S)N(C)C`: the Potency is 0.501 µM (active).

Take `CC[n+]1c(-c2ccccc2)c2cc(N)ccc2c2ccc(N)cc21`: the Potency was 6.31 µM (active).

As for `Oc1c(Br)cc(Br)cc1Br`, the “activity change, negative = viability loss” value was 20.4%.

`COP(=O)(OC)OC=C(Cl)Cl`: the “activity change, negative = viability loss” value is -69.6%.

Another test can be described thus: Cell Viability - LYMP2-009 (AID 968).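 Also: cells exposed to compound for 24 h at 37 °C; nearly all actives have a fitted effect of over 55% in size.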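 As to activity change, negative = viability loss: 0% = DMSO alone and the full-kill end = tetraoctylammonium bromide at 92 µM.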 The following applies: LYMP2-009 lymphoblastoid cell viability; series mostly up to 92.2 µM; activity change, negative = viability loss: at the top concentration.
As for `CCCCCCCCCCCC[N+](C)(C)CCOc1ccccc1`, the Potency was 31.6 µM (active).

`CNC(=O)Oc1cccc2ccccc12`: the “activity change, negative = viability loss” value was -14.4%.

With `O=C(CCl)c1ccc(Cl)cc1Cl`, the Potency was 6.31 µM (active).

Regarding `CN(C)C(=S)SSC(=S)N(C)C`, the Potency is 0.199 µM (active).

Regarding `CC[n+]1c(-c2ccccc2)c2cc(N)ccc2c2ccc(N)cc21`, the Potency was 15.8 µM (active).

With `Oc1c(Br)cc(Br)cc1Br`, the “activity change, negative = viability loss” value was -11.7%.

Take `COP(=O)(OC)OC=C(Cl)Cl`: the “activity change, negative = viability loss” value was -14.1%.

The nature of the next test: Cell Viability - LYMP2-011 (AID 969). Also: nearly all actives have a fitted effect of over 60% in size.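 As to viability change, negative = cytotoxic: 0% = DMSO only and full inhibition = 92 µM tetraoctylammonium bromide.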 Particulars: LYMP2-011 lymphoblastoid cells viability; series mostly up to 92.2 µM; viability change, negative = cytotoxic: at the top concentration. The method in brief:
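In this qHTS cytotoxicity format, compounds are tested across concentrations on human lymphoblastoid cells in complete medium for 24 hours at 37 C. Viability is taken as cellular ATP measured by luciferase luminescence.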
As to `CCCCCCCCCCCC[N+](C)(C)CCOc1ccccc1`, the Potency was 39.8 µM (active).

For the compound `CNC(=O)Oc1cccc2ccccc12`, the “viability change, negative = cytotoxic” value was -2.22%.

As to `O=C(CCl)c1ccc(Cl)cc1Cl`, the Potency is 6.31 µM (active).

On to `CN(C)C(=S)SSC(=S)N(C)C`, for which the Potency is 0.316 µM (active).

Take `CC[n+]1c(-c2ccccc2)c2cc(N)ccc2c2ccc(N)cc21`: the Potency was 12.6 µM (active).

Turning to `Oc1c(Br)cc(Br)cc1Br`, the “viability change, negative = cytotoxic” value was -0.999%.

In the case of `COP(=O)(OC)OC=C(Cl)Cl`, the “viability change, negative = cytotoxic” value is -5.23%.

The nature of the next test: Cell Viability - LYMP2-013 (AID 970).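 Also: cells exposed to compound for 24 h at 37 °C; nearly all actives have a fitted effect of over 55% in size.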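 As to activity change, negative = cytotoxic: 0% = DMSO only and full inhibition = tetraoctylammonium bromide control.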 Particulars: LYMP2-013 lymphoblastoid cells viability; series mostly up to 92.2 µM; activity change, negative = cytotoxic: at the top concentration. The method in brief:
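Cytotoxicity is scored as a concentration-dependent drop in intracellular ATP in human lymphoblastoid cells after 24 hr compound exposure at 37 C. ATP is quantified by luciferase luminescence, and AC50 values come from Hill-equation modeling.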
Turning to `CCCCCCCCCCCC[N+](C)(C)CCOc1ccccc1`, the Potency is 31.6 µM (active).

For the compound `CNC(=O)Oc1cccc2ccccc12`, the “activity change, negative = cytotoxic” value is -22.8%.

Turning to `O=C(CCl)c1ccc(Cl)cc1Cl`, the Potency was 7.94 µM (active).

Take `CN(C)C(=S)SSC(=S)N(C)C`: the Potency is 0.398 µM (active).

For the compound `CC[n+]1c(-c2ccccc2)c2cc(N)ccc2c2ccc(N)cc21`, the Potency was 15.8 µM (active).

`Oc1c(Br)cc(Br)cc1Br`: the “activity change, negative = cytotoxic” value was -0.31%.

In the case of `COP(=O)(OC)OC=C(Cl)Cl`, the “activity change, negative = cytotoxic” value is -22.4%.

As to `C[C@@H]1C[C@@H]([C@H](O)CC2CC(=O)NC(=O)C2)C(=O)[C@@H](C)C1`, the Potency is 2 µM (active).

A further test is described as follows: Cell Viability - LYMP2-015 (AID 971). Also: nearly all actives have a fitted effect of over 55% in size.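 As to activity change, negative = lower viability: 0% = DMSO only and full effect = 92 µM tetraoctylammonium bromide.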 Particulars: LYMP2-015 lymphoblastoid cell viability; series mostly up to 92.2 µM; activity change, negative = lower viability: at the top concentration. The method in brief: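 Cells are seeded at 2500 per well and incubated 5 hr at 37 C. Compounds are added across a concentration series for 24 hr at 37 C. CellTiter-Glo is added, and luminescence is read after 30 min at room temperature.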
As to `CCCCCCCCCCCC[N+](C)(C)CCOc1ccccc1`, the Potency was 31.6 µM (active).

Regarding `CNC(=O)Oc1cccc2ccccc12`, the “activity change, negative = lower viability” value is -13.7%.

For `O=C(CCl)c1ccc(Cl)cc1Cl`, the Potency is 5.01 µM (active).

On to `CN(C)C(=S)SSC(=S)N(C)C`, for which the Potency is 0.251 µM (active).

For `CC[n+]1c(-c2ccccc2)c2cc(N)ccc2c2ccc(N)cc21`, the Potency was 15.8 µM (active).

In the case of `Oc1c(Br)cc(Br)cc1Br`, the “activity change, negative = lower viability” value is -9.25%.

With `COP(=O)(OC)OC=C(Cl)Cl`, the “activity change, negative = lower viability” value was -18.9%.

On to `C[C@@H]1C[C@@H]([C@H](O)CC2CC(=O)NC(=O)C2)C(=O)[C@@H](C)C1`, for which the Potency was 2 µM (active) and 1 µM (active).

The next test in a line: Cell Viability - LYMP2-017 (AID 972). Also: nearly all actives have a fitted effect of over 55% in size. As to activity change, negative = cytotoxicity: % is scaled to controls: 0 for no effect and ±100 for the full control effect. Particulars: LYMP2-017 lymphoblastoid cell viability; series mostly up to 92.2 µM; activity change, negative = cytotoxicity: at the top concentration. The method in brief: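 Cytotoxicity is scored as a concentration-dependent drop in cellular ATP in a human lymphoblastoid line after 24 hr treatment at 37 C. Values are AC50s from Hill-equation modelling.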
In the case of `CCCCCCCCCCCC[N+](C)(C)CCOc1ccccc1`, the Potency was 39.8 µM (active).

As to `COC(=O)C1=C(C)NC(C)=C(C(=O)OC)C1c1ccccc1[N+](=O)[O-]`, the Potency was 50.1 µM (active).

As for `CNC(=O)Oc1cccc2ccccc12`, the “activity change, negative = cytotoxicity” value was -12.9%.

`O=C(CCl)c1ccc(Cl)cc1Cl`: the Potency is 3.16 µM (active).

For `CN(C)C(=S)SSC(=S)N(C)C`, the Potency is 0.199 µM (active).

Regarding `CC[n+]1c(-c2ccccc2)c2cc(N)ccc2c2ccc(N)cc21`, the Potency is 15.8 µM (active).

Turning to `Oc1c(Br)cc(Br)cc1Br`, the “activity change, negative = cytotoxicity” value was -7.19%.

With `COP(=O)(OC)OC=C(Cl)Cl`, the “activity change, negative = cytotoxicity” value was -2.42%.

In the case of `C[C@@H]1C[C@@H]([C@H](O)CC2CC(=O)NC(=O)C2)C(=O)[C@@H](C)C1`, the Potency was 1.58 µM (active).

A short description of another test: Cell Viability - LYMP2-019 (AID 973).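 As to activity change, negative = cytotoxicity: 0% = DMSO alone and full effect = 92 µM tetraoctylammonium bromide.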 The following applies: LYMP2-019 lymphoblastoid cell line viability; series mostly up to 92.2 µM; activity change, negative = cytotoxicity: at the top concentration. The method in brief:
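Cytotoxicity is scored as a concentration-dependent drop in cellular ATP after cells (2500/well) receive compound for 24 hr at 37 C. Tetraoctylammonium bromide serves as positive control.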
On to `CCCCCCCCCCCC[N+](C)(C)CCOc1ccccc1`, for which the Potency is 39.8 µM (active).

`COC(=O)C1=C(C)NC(C)=C(C(=O)OC)C1c1ccccc1[N+](=O)[O-]`: the Potency is 79.4 µM (active).

`CNC(=O)Oc1cccc2ccccc12`: the “activity change, negative = cytotoxicity” value was -13.6%.

In the case of `O=C(CCl)c1ccc(Cl)cc1Cl`, the Potency is 7.94 µM (active).

As to `CN(C)C(=S)SSC(=S)N(C)C`, the Potency is 0.199 µM (active).

Consider `CC[n+]1c(-c2ccccc2)c2cc(N)ccc2c2ccc(N)cc21`, for which the Potency was 12.6 µM (active).

Consider `Oc1c(Br)cc(Br)cc1Br`, for which the “activity change, negative = cytotoxicity” value was -14%.

Consider `COP(=O)(OC)OC=C(Cl)Cl`, for which the “activity change, negative = cytotoxicity” value is -8.33%.

A short description of another test: Cell Viability - LYMP2-021 (AID 974). As to activity change, negative = cytotoxicity: % is scaled to controls: 0 for no effect and ±100 for the full control effect. Particulars: LYMP2-021 lymphoblastoid cells viability; series mostly up to 92.2 µM; activity change, negative = cytotoxicity: at the top concentration. The method in brief:
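Loss of cellular ATP, measured with a luciferase-based CellTiter-Glo readout, serves as the toxicity signal in human lymphoblastoid cells treated for 24 hours at 37 C. Potency is reported as AC50 from a standard Hill model.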
On to `CCCCCCCCCCCC[N+](C)(C)CCOc1ccccc1`, for which the Potency is 39.8 µM (active).

Regarding `CNC(=O)Oc1cccc2ccccc12`, the “activity change, negative = cytotoxicity” value was -17.3%.

In the case of `O=C(CCl)c1ccc(Cl)cc1Cl`, the Potency is 3.98 µM (active).

For `CN(C)C(=S)SSC(=S)N(C)C`, the Potency was 0.501 µM (active).

Take `CC[n+]1c(-c2ccccc2)c2cc(N)ccc2c2ccc(N)cc21`: the Potency is 20 µM (active).

Turning to `Oc1c(Br)cc(Br)cc1Br`, the “activity change, negative = cytotoxicity” value was 0.991%.

Turning to `COP(=O)(OC)OC=C(Cl)Cl`, the “activity change, negative = cytotoxicity” value was -4.05%.
